Results filed as inconclusive are left out. Calls of active or inactive are those of the source. Unless noted, the call rests on the fitted dose curve.
Assays:
[1] = Nuclear factor erythroid 2-related factor 2/antioxidant responsive element (Nrf2/ARE) small molecule agonists: qHTS cell viability counter screen in human keratinocytes (AID 1919968; active means well fitted curve in the direction sought with a large enough effect in the repeat runs; an effect the other way counts as inactive or inconclusive; further: nearly all actives have a fitted effect of over 55% in size)
Outline: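 KeratinoSens HaCaT cells, 1,500/well, preincubated 5 h, then exposed to compounds in DMSO for 23 h at 37 C/5% CO2. Viability read as CellTiter-Fluor fluorescence after 1 h, in the same wells as the ARE-luciferase read.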

[2] = Nuclear factor erythroid 2-related factor 2/antioxidant responsive element (Nrf2/ARE) small molecule agonists: luciferase reporter gene qHTS assay in human keratinocytes (AID 1919969); further: nearly all actives have a fitted effect of over 35% in size
[3] = molecular target: Gonadotropin-releasing hormone receptor (Homo sapiens) (UniProt P30968); test: Human gonadotropin-releasing hormone receptor (GnRHR) small molecule agonists, calcium flux assay in GnRHR-HEK293 cells (AID 1920063); further: nearly all actives have a fitted effect of over 35% in size
Chain of Gonadotropin-releasing hormone receptor (Homo sapiens) (P30968 whole entry, looked up): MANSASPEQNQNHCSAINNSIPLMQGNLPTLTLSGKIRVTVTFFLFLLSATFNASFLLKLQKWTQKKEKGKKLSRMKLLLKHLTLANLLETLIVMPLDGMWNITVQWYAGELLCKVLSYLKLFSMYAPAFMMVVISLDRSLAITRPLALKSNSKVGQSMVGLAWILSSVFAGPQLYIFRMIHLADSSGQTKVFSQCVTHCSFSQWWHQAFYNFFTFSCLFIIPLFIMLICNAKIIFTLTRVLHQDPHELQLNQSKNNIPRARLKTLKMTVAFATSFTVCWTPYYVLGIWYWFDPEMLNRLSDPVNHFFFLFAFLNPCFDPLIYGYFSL
Outline: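 HEK293 cells stably expressing human GnRHR were dye-loaded for 1 h at 37 C. Compound was added in agonist mode and fluorescence (Ex/Em 480/540) recorded kinetically for 3 min. Fifteen concentrations, triplicates.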

[4] = molecular target: KiSS-1 receptor (Homo sapiens) (UniProt Q969F8); test: Human kisspeptin (KISS1R) small molecule agonists, calcium flux assay in KISS1R-HEK293 cells (AID 1920064; active means well fitted curve in the direction sought with a large enough effect in the repeat runs; an effect the other way counts as inactive or inconclusive)
Chain of KiSS-1 receptor (Homo sapiens) (Q969F8 whole entry, looked up): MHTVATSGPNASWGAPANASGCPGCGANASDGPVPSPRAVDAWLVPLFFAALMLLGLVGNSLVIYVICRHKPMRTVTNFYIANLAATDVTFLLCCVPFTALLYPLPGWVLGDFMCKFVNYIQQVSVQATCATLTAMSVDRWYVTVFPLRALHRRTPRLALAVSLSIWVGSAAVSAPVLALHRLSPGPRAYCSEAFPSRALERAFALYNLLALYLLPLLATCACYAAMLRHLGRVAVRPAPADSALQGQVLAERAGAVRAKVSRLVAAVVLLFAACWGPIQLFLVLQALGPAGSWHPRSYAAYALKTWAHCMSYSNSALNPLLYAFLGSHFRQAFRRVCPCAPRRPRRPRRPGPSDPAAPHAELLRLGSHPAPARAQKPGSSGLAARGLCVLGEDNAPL
Outline: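 HEK293 cells stably expressing human KISS1R were loaded with calcium dye for 1 h at 37 C, then given compound; fluorescence (Ex/Em 480/540) was read kinetically for 3 min. Fifteen concentrations, triplicate.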

[5] = G protein-coupled receptor (GPCR) small molecule agonists, calcium flux assay: HEK293 wild type cell line counter screen (AID 1920065)
Outline: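 Wild-type HEK293 cells plated 18 h, loaded with calcium dye 1 h at 37 C, then compounds added in agonist mode (ATP as positive control). Kinetic fluorescence Ex/Em 480/540 recorded 3 min at 1 sec intervals; 15 concentrations, triplicate.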

[6] = p53 small molecule agonists, cell-based qHTS assay with human liver microsomes (AID 1963577);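 further: p53 response element beta-lactamase reporter cells with liver microsomes plus NADPH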
Outline: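 With metabolic activation: human liver microsomes (0.5 mg/mL final) plus NADPH (0.5 mg/mL final) added alongside compounds to p53RE-bla cells; 16 h 37 C exposure; beta-lactamase read by LiveBLAzer fluorescence.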

[7] = p53 small molecule agonists, cell-based qHTS assay with rat liver microsomes (AID 1963578)
Outline: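 Metabolic activation by rat liver microsomes and NADPH, each 0.5 mg/mL final, added right after compounds to p53RE-bla reporter cells (4,000/well, plated 5 h earlier). 16 h at 37 C, then LiveBLAzer substrate for 2 h at room temperature in the dark; fluorescence read-out.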

[8] = p53 small molecule agonists, cell-based qHTS assay with human liver microsomes: qHTS cell viability counter screen (AID 1963579); further: nearly all actives have a fitted effect of over 45% in size
Outline: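 Metabolic activation used human liver microsomes and NADPH, both 0.5 mg/mL final, over 16 hours at 37 C on p53RE-bla cells (4,000/well). Cytotoxicity measured by CellTiter-Glo luminescence, 30 min at room temperature.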

[9] = p53 small molecule agonists, cell-based qHTS assay with rat liver microsomes: qHTS cell viability counter screen (AID 1963580); further: nearly all actives have a fitted effect of over 45% in size
Outline: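 Intracellular ATP, by CellTiter-Glo luminescence, defines viability. HCT-116 p53RE-bla cells, 4,000 per well, were compound-treated in the presence of rat liver microsomes and NADPH for 16 h at 37 C.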

[10] = p53 small molecule agonists, cell-based qHTS assay: qHTS cell viability counter screen (AID 1963581); further: nearly all actives have a fitted effect of over 45% in size
Outline: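 p53RE-bla HCT-116 cells, compounds added 5 h after plating and incubated 16 h at 37 C. Cytotoxicity measured in the same wells as intracellular ATP by CellTiter-Glo luminescence after 30 min at room temperature.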

[11] = p53 small molecule agonists, cell-based qHTS assay (AID 1963582; active means well fitted activation curve with a large enough effect in the signal ratio in the repeat runs, not every such curve was filed as active; the % refers to the signal ratio)
Outline: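 p53RE-bla reporter cells, compounds added in DMSO after 5 h plating, incubated 16 h at 37 C. Beta-lactamase read via 2 h room-temperature LiveBLAzer B/G FRET substrate, fluorescence intensity.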

[12] = molecular target: 5-hydroxytryptamine receptor 2A (Homo sapiens) (UniProt P28223); test: 5-hydroxytryptamine receptor 2A (HTR2A) small molecule antagonists, cell-based qHTS assay (AID 1963586); further: nearly all actives have a fitted effect of over 45% in size
Chain of 5-hydroxytryptamine receptor 2A (Homo sapiens) (P28223 whole entry, looked up): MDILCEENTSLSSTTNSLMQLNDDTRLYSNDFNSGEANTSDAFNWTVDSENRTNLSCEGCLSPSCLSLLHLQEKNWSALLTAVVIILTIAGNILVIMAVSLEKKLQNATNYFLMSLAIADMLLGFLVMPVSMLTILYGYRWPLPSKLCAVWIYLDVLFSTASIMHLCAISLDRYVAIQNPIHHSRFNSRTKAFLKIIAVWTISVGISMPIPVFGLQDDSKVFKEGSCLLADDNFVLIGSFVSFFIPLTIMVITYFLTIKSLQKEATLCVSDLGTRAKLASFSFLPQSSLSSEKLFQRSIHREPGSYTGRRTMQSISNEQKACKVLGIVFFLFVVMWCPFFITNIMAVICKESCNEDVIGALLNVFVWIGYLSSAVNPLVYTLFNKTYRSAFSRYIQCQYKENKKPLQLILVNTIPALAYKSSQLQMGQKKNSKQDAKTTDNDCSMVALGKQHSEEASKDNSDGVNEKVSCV
Outline: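 Antagonist-mode intracellular calcium assay: DOI (4 nM) added after 5 min compound pre-incubation at room temperature to dye-loaded HTR2A-CHO cells. Fluorescence followed for 3 min, sampled every second.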

[13] = molecular target: 5-hydroxytryptamine receptor 2A (Homo sapiens) (UniProt P28223); test: 5-hydroxytryptamine receptor 2A (HTR2A) small molecule agonists, cell-based qHTS assay (AID 1963587); further: nearly all actives have a fitted effect of over 30% in size
Outline: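 Kinetic calcium-flux fluorescence (2 min, 1 sec intervals) after compound addition in agonist mode. HTR2A-CHO cells were cultured 18 h, then dye-loaded 1 h at 37 C.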

[14] = molecular target: Muscarinic acetylcholine receptor M1 (Homo sapiens) (UniProt P11229); test: Cholinergic receptor muscarinic 1 (CHRM1) small molecule antagonists, cell-based qHTS assay (AID 1963588); further: nearly all actives have a fitted effect of over 40% in size
Chain of Muscarinic acetylcholine receptor M1 (Homo sapiens) (P11229 whole entry, looked up): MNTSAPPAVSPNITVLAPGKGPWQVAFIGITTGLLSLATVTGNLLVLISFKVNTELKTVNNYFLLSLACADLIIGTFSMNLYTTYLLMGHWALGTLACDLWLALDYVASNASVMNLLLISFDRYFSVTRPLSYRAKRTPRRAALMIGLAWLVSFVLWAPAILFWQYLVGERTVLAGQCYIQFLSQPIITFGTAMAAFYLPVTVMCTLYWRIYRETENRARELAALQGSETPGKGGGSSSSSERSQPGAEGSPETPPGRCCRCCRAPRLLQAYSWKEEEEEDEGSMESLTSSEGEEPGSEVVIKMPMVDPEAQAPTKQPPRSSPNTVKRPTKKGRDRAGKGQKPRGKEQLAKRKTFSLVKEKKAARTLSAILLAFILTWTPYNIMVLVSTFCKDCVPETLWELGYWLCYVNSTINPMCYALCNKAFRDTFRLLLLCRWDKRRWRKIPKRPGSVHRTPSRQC
Outline: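 CHRM1-CHO calcium-flux assay, antagonist mode. Cells were seeded 18 h, dye-loaded 1 h at 37 C and given compound for 5 min at RT, then acetylcholine was added at 50nM. FDSS fluorescence was read 3 min; 15 concentrations, three runs.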

[15] = molecular target: Muscarinic acetylcholine receptor M1 (Homo sapiens) (UniProt P11229); test: Cholinergic receptor muscarinic 1 (CHRM1) small molecule agonists, cell-based qHTS assay (AID 1963589); further: nearly all actives have a fitted effect of over 35% in size
Outline: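 CHO cells stably expressing human CHRM1 were loaded with calcium dye for 1 h at 37 C, then compound was added in agonist mode. Intracellular calcium fluorescence was followed kinetically at 1 s intervals. Fifteen concentrations were tested in three independent runs.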

[16] = cAMP Responsive Elements (CRE) small molecule agonists, cell-based qHTS assay (AID 1963590)
Outline: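 CRE-bla HEK 293T cells, 2,000/well in DMEM with 10% dialyzed FBS and 25 mM HEPES, pre-incubated 18 h at 37 C, then exposed to compound 3 h at 37 C. Beta-lactamase reporter read with LiveBLAzer B/G FRET substrate after 2 h at room temperature.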

[17] = cAMP Responsive Elements (CRE) small molecule antagonists, cell-based qHTS assay (AID 1963591; active means well fitted inhibition curve with a large enough effect in the signal ratio in the repeat runs, not every such curve was filed as active; the % refers to the signal ratio)
Outline: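 CRE-bla HEK293T cells plated 18 h, then given compound plus NKH477 at 0.25 uM final for 3 h at 37C. Beta-lactamase reporter read with LiveBLAzer B/G FRET substrate after 2 h at room temperature.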

[18] = molecular target: Beta-2 adrenergic receptor (Homo sapiens) (UniProt P07550); test: Adrenergic beta2 receptor (ADRB2) small molecule antagonists, cell-based qHTS assay (AID 1963592); further: series mostly up to about 92 µM; nearly all actives have a fitted effect of over 50% in size
Chain of Beta-2 adrenergic receptor (Homo sapiens) (P07550 whole entry, looked up): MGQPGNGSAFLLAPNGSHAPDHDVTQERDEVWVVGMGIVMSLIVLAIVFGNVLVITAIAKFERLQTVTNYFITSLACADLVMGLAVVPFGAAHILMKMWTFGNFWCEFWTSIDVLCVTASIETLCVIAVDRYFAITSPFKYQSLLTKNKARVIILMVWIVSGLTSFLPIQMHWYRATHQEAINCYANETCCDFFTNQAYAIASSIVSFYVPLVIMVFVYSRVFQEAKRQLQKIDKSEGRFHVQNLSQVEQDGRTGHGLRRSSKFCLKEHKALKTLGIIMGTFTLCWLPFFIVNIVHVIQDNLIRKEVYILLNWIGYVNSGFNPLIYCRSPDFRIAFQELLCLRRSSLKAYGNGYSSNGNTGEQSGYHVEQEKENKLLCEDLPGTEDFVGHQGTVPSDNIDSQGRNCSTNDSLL
Outline: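 Cells (CHO, stable ADRB2 overexpression) incubated 18-20hr at 37C; compounds added from DMSO; agonist mix (1nM isoproterenol, 100uM IBMX, 25uM Ro-20-1724) added; 0.5hr RT; d2-cAMP and anti-cAMP-cryptate added; 1hr RT; 665/615 nm read.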

[19] = molecular target: Beta-2 adrenergic receptor (Homo sapiens) (UniProt P07550); test: Adrenergic beta2 receptor (ADRB2) small molecule agonists, cell-based qHTS assay (AID 1963593);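 further: CHO cells stably overexpressing human ADRB2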
Outline: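 CHO cells stably over-expressing ADRB2 were plated overnight at 37C, then dosed with compounds plus a stimulation mix containing 100uM IBMX and 25uM Ro-20-1724 for 0.5hr at room temperature. cAMP was measured by HTRF competition, 1hr.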

[20] = molecular target: D(2) dopamine receptor (Homo sapiens) (UniProt P14416); test: Dopamine D2 receptor (DRD2) small molecule agonists, cell-based qHTS assay (AID 1963594); further: nearly all actives have a fitted effect of over 35% in size
Chain of D(2) dopamine receptor (Homo sapiens) (P14416 whole entry, looked up): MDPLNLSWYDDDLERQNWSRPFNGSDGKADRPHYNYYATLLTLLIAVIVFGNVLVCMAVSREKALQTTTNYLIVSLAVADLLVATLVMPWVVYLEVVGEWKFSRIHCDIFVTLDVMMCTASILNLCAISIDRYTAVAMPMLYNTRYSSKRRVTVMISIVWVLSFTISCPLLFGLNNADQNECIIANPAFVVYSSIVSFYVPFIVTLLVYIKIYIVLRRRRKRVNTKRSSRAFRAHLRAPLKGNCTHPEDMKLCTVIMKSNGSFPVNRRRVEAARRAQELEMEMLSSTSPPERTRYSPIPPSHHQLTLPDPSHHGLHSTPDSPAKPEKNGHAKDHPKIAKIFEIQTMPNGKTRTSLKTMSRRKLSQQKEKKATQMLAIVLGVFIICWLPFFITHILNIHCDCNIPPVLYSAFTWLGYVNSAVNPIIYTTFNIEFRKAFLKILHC
Outline: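 cAMP accumulation in DRD2-HEK293 cells measured by HTRF after 1 h detection; compounds added 10 min before NKH477 (200nM […]) forskolin-analogue stimulation, 30 min at room temperature, with Ro20-1724 present at 0.1 mM final.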
On the % scale 0 is the no-effect control and ±100 the full control effect.

NCCNCCN
inactive: Potency [1] | Potency [2] | Potency [3] | Potency [4] | Potency [5] | Potency [6] | Potency [7] | Potency [8] | Potency [9] | Potency [10] | Potency [11] | Potency [12] | Potency [13] | Potency [14] | Potency [15] | Potency [16] | Potency [17] | Potency [18] | Potency [19] | Potency [20]

CC(CCO)CCc1ccccc1 (stereo not drawn)
inactive: Potency [1] | Potency [2] | Potency [3] | Potency [4] | Potency [5] | Potency [6] | Potency [7] | Potency [8] | Potency [9] | Potency [10] | Potency [11] | Potency [12] | Potency [13] | Potency [14] | Potency [15] | Potency [16] | Potency [17] | Potency [18] | Potency [19] | Potency [20]

CCc1c(Br)c(Br)c(Br)c(Br)c1Br
inactive: Potency [1] | Potency [2] | Potency [3] | Potency [4] | Potency [5] | Potency [6] | Potency [7] | Potency [8] | Potency [9] | Potency [10] | Potency [11] | Potency [12] | Potency [13] | Potency [14] | Potency [15] | Potency [16] | Potency [17] | Potency [18] | Potency [19] | Potency [20]

COc1cccc(OC)c1C(=O)O
inactive: Potency [1] | Potency [2] | Potency [3] | Potency [4] | Potency [5] | Potency [6] | Potency [7] | Potency [8] | Potency [9] | Potency [10] | Potency [11] | Potency [12] | Potency [13] | Potency [14] | Potency [15] | Potency [16] | Potency [17] | Potency [18] | Potency [19] | Potency [20]

C=CC(=O)OCCOC1C2CCC1C1CC=CC12 (stereo not drawn)
inactive: activity change, negative = cytotoxicity [1] 0.243% [at 19 µM] | activity, positive = activation [2] -2.46% [at 19 µM] | activity change [3] -0.687% [at 11.8 µM, hits give high values] | activation [4] 0.154% [at 15.8 µM] | activation [5] 0.0334% [at 11.8 µM] | activation [6] -3.49% [at 13.5 µM] | activation [7] -1.33% [at 13.6 µM] | activity change, negative = cytotoxicity [8] -0.599% [at 13.5 µM] | activity change, negative = cytotoxicity [9] -0.677% [at 13.5 µM] | activity change, negative = cytotoxicity [10] 10.1% [at 13.5 µM] | activation [11] -0.725% [at 13.5 µM] | activity, negative = inhibition [12] 14.3% [at 12.7 µM] | activation [13] -3.51% [at 15.9 µM] | activity, negative = inhibition [14] 1.12% [at 12.6 µM] | activation [15] 0.0965% [at 15.8 µM] | activation [16] -0.462% [at 19 µM] | activity change, negative = inhibition [17] -8.52% [at 18.9 µM] | activity change, negative = inhibition [18] -1.49% [at 19 µM] | activation [19] -22.8% [at 19 µM] | activation [20] -2.06% [at 19 µM]

Clc1ccc2c(Cl)ccnc2c1
inactive: Potency [1] | Potency [2] | Potency [3] | Potency [4] | Potency [5] | Potency [6] | Potency [7] | Potency [8] | Potency [9] | Potency [10] | Potency [11] | Potency [12] | Potency [13] | Potency [14] | Potency [15] | Potency [16] | Potency [17] | Potency [18] | Potency [19] | Potency [20]

COCCCC/C(=N\OCCN)c1ccc(C(F)(F)F)cc1
inactive: Potency [1] | Potency [2] | Potency [3] | Potency [4] | Potency [5] | Potency [6] | Potency [7] | Potency [8] | Potency [9] | Potency [10] | Potency [11] | Potency [12] | Potency [13] | Potency [14] | Potency [15] | Potency [16] | Potency [17] | Potency [18] | Potency [19]

Cc1c(C(=O)c2c[nH]n(C)c2=O)ccc(S(C)(=O)=O)c1C1=NOCC1
inactive: Potency [1] | Potency [2] | Potency [3] | Potency [4] | Potency [5] | Potency [6] | Potency [7] | Potency [8] | Potency [9] | Potency [10] | Potency [11] | Potency [12] | Potency [13] | Potency [14] | Potency [15] | Potency [16] | Potency [17] | Potency [18] | Potency [19] | Potency [20]

CC(CO)CO
inactive: Potency [1] | Potency [2] | Potency [3] | Potency [4] | Potency [5] | Potency [6] | Potency [7] | Potency [8] | Potency [9] | Potency [10] | Potency [11] | Potency [12] | Potency [13] | Potency [14] | Potency [15] | Potency [16] | Potency [17] | Potency [18] | Potency [19]

Reference: PubChem BioAssay (Tox21)
